BioA inh: BioA (M. tuberculosis) enzyme inhibition | inhibition, % at 9.99 µM | 360,000 compounds, 0.096% hits | purified M. tuberculosis BioA enzyme, plate reader; in the data active means inhibition above about 40%; inconclusive means no clear call, values can overlap the other calls
PfHsp40 rescue: compounds rescuing yeast from Plasmodium falciparum HSP40 toxicity; AID 504582; S. cerevisiae expressing PfHsp40, growth rescue, ATP luminescence; 340,000 compounds, 0.68% hits; growth rescue, % at 12.5 µM; in the data active means growth rescue above about 28%, passing the limit was not always enough; inconclusive means no clear call, values can overlap the other calls;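 further: yeast W303a lacking pdr1 and pdr3 grown in galactose medium; growth measured after three days at 30 °C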
Yp Topo-I inh: Y. pestis Topo-I inhibition via cleavage products; activity, % at 10 µM; 360,000 compounds, 0.064% hits; Y. pestis Topo-I cleavage product accumulation, plate reader; in the data active means activity above about 50%, passing the limit was not always enough; inconclusive means no clear call, values can overlap the other calls
PrP UTR inh: inhibition of PrP 5' UTR reporter expression; cell-based PrP 5' UTR mRNA reporter, plate reader; inhibition, % (test concentration not listed); 340,000 compounds, 0.35% hits; in the data active means inhibition above about 52%; further: 0 = median of the neutral control wells
FadD28 FP inh: M. tuberculosis FadD28 bisubstrate binding inhibition; FadD28 bisubstrate probe binding, fluorescence polarization; AID 588549; 360,000 compounds, 0.22% hits; inhibition, % at 12.5 µM; in the data active means inhibition above about 8.5%, passing the limit was not always enough; inconclusive means no clear call, values can overlap the other calls
Starred values were filed as active, the others as inactive; ? = inconclusive; · = no result shown. A selection: hits, their analogues and other compounds. The true share with any hit is near 1.1%.

SMILES	BioA inh	PfHsp40 rescue	Yp Topo-I inh	PrP UTR inh	FadD28 FP inh
O=C(N[C@H]1CC[C@H](CC(=O)N2CCc3ccccc3C2)O[C@H]1CO)C1CCOCC1	1	·	·	·	·
COc1cccc(C(=O)Nc2ccc3c(c2)OC[C@@H](C)N(C(=O)C2CCCCC2)C[C@@H](C)[C@H](OC)CN(C)C3=O)c1	-3	·	·	·	·
C[C@H]1CN([C@@H](C)CO)S(=O)(=O)c2ccc(-c3ccc(F)cc3)cc2O[C@@H]1CN(C)C	2	·	·	·	·
Cc1ccc(S(=O)(=O)N(C)C[C@@H]2Oc3ccc(NC(=O)Nc4cccc5ccccc45)cc3CC(=O)N([C@@H](C)CO)C[C@H]2C)cc1	-1	·	·	·	·
CC(C)C(=O)NC(c1ccco1)c1ccc2cccnc2c1O (configuration not stated)	-2	297*	-7	8	-2
CO[C@@H]1CN(C)C(=O)c2cc(NC(C)=O)ccc2OC[C@@H](C)N(S(=O)(=O)c2cn(C)cn2)C[C@@H]1C	1	·	·	·	·
COCOCCn1cc(CN2CCS(=O)(=O)N(Cc3ccc(-c4ccc(Cl)c(Cl)c4)cc3)C(C)C2=O)nn1 (configuration not stated)	-2	·	18	·	-3
O=C(NC(=S)Nc1ccc(CN2CCOCC2)cc1)c1ccco1	0	-1	6	-35	0
CCc1cccc2c(C(=O)CN3C(=O)NC(C)(c4cccc5ccccc45)C3=O)c[nH]c12 (configuration not stated)	·	1	-5	-22	19*
COc1ccccc1NC(=O)Nc1nnc(CC(=O)Nc2ccccc2C)s1	·	-1	2	76*	-6
O=c1[nH]c(-c2ccccn2)nc(C(F)(F)F)c1Br	·	133*	5	-46	-1
O=C(C=Cc1ccco1)c1cc(Cl)ccc1O	0	-1	-12	-15	-2
O=C(C[n+]1cccc(Br)c1)c1ccccc1	1	1	1	-5	2
CC(C)CC#Cc1cnc2c(c1)C(=O)N([C@H](C)CO)C[C@H](C)[C@@H](CN(C)S(=O)(=O)c1cn(C)cn1)O2	1	·	·	·	·
CC(C)(C)c1cc(-c2nc(N)nc(N)n2)c(O)c(C(C)(C)C)c1	0	225*	-3	-11	4
CNc1ccc2oc(C[C@H]3O[C@@]4(CC[C@H]3C)O[C@H]([C@H](C)C(=O)c3ccc[nH]3)[C@H](C)C[C@H]4C)nc2c1C(=O)O	-2	143*	-7	6	-1
S=C(NCCSCc1ccc(Cl)cc1Cl)Nc1ccccc1	-2	5	1	-3	-1
CCCC(C)Sc1nc2c([nH]1)c(=S)n(C)c(=O)n2C (configuration not stated)	-1	38*	13	-5	0
O=C1C(=O)N(CCN2CCOCC2)C(c2ccccn2)/C1=C(/O)c1ccc(F)cc1 (configuration not stated)	0	55*	-5	-20	-3
COC(=O)c1ccc(COc2ccc(/C=N/NC(N)=S)cc2)o1	-1	·	-2	·	51*
CCOc1ccccc1OCCn1ncc2ccc(OC)c(OC)c2c1=O	-2	0	1	-16	-5
C[C@H]1CN([C@@H](C)CO)C(=O)CCCn2cc(nn2)CO[C@H]1CN(C)Cc1ccccc1C(=O)O	-2	·	·	·	·
CC(=O)NNC(=S)NC(=O)c1ccc(C)cc1	·	-1	11	-15	0
O=C(C[n+]1cc(-c2ccc(Cl)c(Cl)c2)n2c1CCC2)N1c2ccccc2Sc2ccccc21	·	0	18	-18	-11
Cc1nc2c(F)c(F)c(C(F)(F)F)c(F)c2[nH]1	-1	88*	2	1	-5
SMILES	BioA inh	PfHsp40 rescue	Yp Topo-I inh	PrP UTR inh	FadD28 FP inh
CCOC(=O)NC1Cc2ccccc2C1Sc1ccccn1 (configuration not stated)	3	54*	3	-16	-2
COc1ccc(NC(=O)Nc2cccc3c2O[C@@H](CN(C)Cc2ccc(Oc4ccccc4)cc2)[C@H](C)CN([C@H](C)CO)C3=O)cc1	0	·	·	·	·
CCS(=O)(=O)N(C)C[C@@H]1OCc2ccccc2-c2c(n(C)c3ccccc23)C(=O)N([C@@H](C)CO)C[C@@H]1C	0	·	·	·	·
C[C@@H]1CN([C@@H](C)CO)C(=O)c2cc(-c3cccc(C#N)c3)cnc2O[C@H]1CN(C)Cc1ccncc1	0	·	·	·	·
O=C(O)CCCN1C(=O)/C(=C\C(Cl)=C\c2ccccc2)SC1=S	1	0	5	2	9.3*
Cc1ccccc1OCC(=O)Nc1ccccc1N1CCCCC1	2	0	55*	-33	-4
CCOc1ccc(OCC(=O)Nc2ccccc2C(F)(F)F)cc1	1	0	10	-28	-3
COc1cc2c(ccc3c4cc(OC)c(OC)cc4c[n+](C)c23)cc1O	·	127*	-44	21	-3
C[C@H](CO)N1C[C@H](C)[C@H](CN(C)S(C)(=O)=O)OCCCC[C@H](C)Oc2ccc(NC(=O)CCCN(C)C)cc2C1=O	-2	·	·	·	·
O=C1c2cc(O)cc(O)c2C(=O)c2c1cc(O)c([C@@H](CO)CCO)c2O	6	1	-15	-20	20*
CCn1c(C)cc(/C=C2/SC(=S)NC2=O)c1C	·	0	1	-14	0
COc1cc(-c2noc(C)c2C#Cc2ccc(N)cc2)cc(OC)c1OC	-1	0	18	65*	-3
Clc1ccc(-c2nc(-c3ccccn3)no2)cc1Cl	-2	-3	-6	-19	-2
Cc1noc(C)c1NC(=O)Nc1ccc2c(c1)C(=O)N(C)[C@H]1CC[C@H](CC(=O)N(C)C)O[C@@H]1CO2	-1	·	·	·	·
COc1ccc(Cn2c(O)c(/C=N/NC(=O)c3cccnc3)c3ccccc3c2=O)cc1	·	?	-2	-13	14*
Cn1c(-c2c(N)n(CCc3ccccc3)c3nc4ccccc4nc23)nc2ccccc21	-2	-1	-5	-18	-5
CCOC(=O)NNc1ccc2nonc2c1[N+](=O)[O-]	·	124*	·	-21	·
Cc1noc(C)c1NC(=O)N(C)C[C@H]1Oc2ccc(NC(=O)NC(C)C)cc2CC(=O)N([C@H](C)CO)C[C@@H]1C	3	·	·	·	·
C[C@H]1CCCCO[C@H](CN(C)Cc2ccc(C(F)(F)F)cc2)[C@@H](C)CN([C@@H](C)CO)C(=O)c2cc(N(C)C)ccc2O1	2	·	·	·	·
Cc1noc(C)c1S(=O)(=O)Nc1ccc2c(c1)C(=O)N([C@H](C)CO)C[C@H](C)[C@H](CN(C)S(=O)(=O)c1ccc(Cl)cc1)O2	4	·	·	·	·
COc1cccc(-c2sc3ccc(OC)cc3c2-c2ccc(OCCN(C)C)cc2)c1	-2	31*	-20	-6	-11
O=C(Nc1ccc(Cl)cn1)c1cccc(S(=O)(=O)N2CCCCC2)c1	-1	70*	16	-12	-5
Cc1ccc(/C=C/C(=O)C2C(=O)c3ccccc3C2=O)cc1	·	2	2	12	11*
COCC(=O)N(C)C[C@@H]1Oc2ncc(C#CC(C)(C)O)cc2C(=O)N([C@@H](C)CO)C[C@@H]1C	-1	·	·	·	·
CCn1nnc(-c2ccccc2NC(=O)c2ccc(-n3cnnn3)cc2)n1	0	71*	7	-11	1
COCC(=O)Nc1ccc2c(c1)[C@@H]1C[C@@H](CC(=O)NCCN3CCCCC3)O[C@H](CO)[C@@H]1O2	-1	·	·	·	·

Assay outcomes as filed in PubChem BioAssay.
